Screening results (PubChem BioAssay)
hcDAF12 agonist: activators of H. contortus DAF-12 nuclear receptor | HEK293 hcDAF-12 lit1-tk-luc reporter, luminescence; 0% DMSO, 100% Δ7-dafachronic acid | activation, % at 6.8 µM | 370,000 tested, 1.4% active | AID 652067;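 active = activation above the mean of all tested compounds plus 3 SD, cut at about 5.5% in these data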
DAX1 inh-1: blocks DAX1 repression of SF-1 activated StAR promoter | HEK293T StAR-luciferase reporter, SF-1/DAX-1 repression relief | 370,000 tested, 1.1% active | inhibition, % at 6.8 µM | AID 652010;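 active = inhibition above the mean over all tested compounds plus 3 SD, cut at about 3.6% in these data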;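 note: higher inhibition means more luminescence from relief of DAX-1 repression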
DAX1 inh-2: inhibitors of human orphan nuclear receptor DAX1 (NR0B1); 340,000 tested, 0.99% active; AID 504766; HEK293 Gal4-DAX1 luciferase reporter, luminescence; inhibition, % at 6.75 µM; P51843;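 active = inhibition above the mean over all tested compounds plus 3 SD, cut at about 4.2% in these data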;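 note: inhibition shows as a rise in luminescence from relieved DAX1 repression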
PolyA inh: yeast polyadenylation inhibition. S. cerevisiae SKY197-pL101 polyadenylation reporter, beta-gal luminescence; efflux-impaired pdr1/pdr3 knockout yeast; score 100 = 6 SD above DMSO. activity score, % at 12 µM. 300,000 tested, 0.02% active. AID 1875;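 active = lowest replicate activity score at least 50, where 100 means six control SD above control mean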;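 note: yeast exposed to compound for 9 h at 30 °C; higher score means more reporter readthrough which indicates perturbed polyadenylation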
ssDAF-12 act: activators of S. stercoralis DAF-12 nuclear receptor | HEK293 ssDAF-12/GRIP1 lit1-tk-luc reporter, luminescence; % of 3 µM dafachronic acid response | activation, % at 6.8 µM | 370,000 tested, 1% active | AID 652126;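 active = activation above the mean over all tested compounds plus 3 SD, cut at about 0.9% in these data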
hgDAF12 agonist: hgDAF-12 agonism, primary luciferase screen; HEK293 GAL4-hgDAF12 UAS-luciferase reporter, agonist luminescence; normalized to butyrate control; activation, % at 6.8 µM; 370,000 tested, 1.8% active; AID 687014;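 active = activation above a cutoff set at the mean of all screened compounds plus 3 SD, cut at about 10% in these data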
DAX1 inh confirm: confirmation of human DAX1 (NR0B1) inhibitors; shares compounds with DAX1 inh-1; HEK293T StAR-promoter luciferase reporter, SF-1/DAX-1 repression; inhibition, % at 6.8 µM; 2,400 tested, 87% active;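 active = inhibition above the average of every tested compound plus 3 SD, cut at about 3.8% in these data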;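 note: active compounds raise luminescence by relieving repression of the StAR reporter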
Target sequence (P51843 whole entry, looked up): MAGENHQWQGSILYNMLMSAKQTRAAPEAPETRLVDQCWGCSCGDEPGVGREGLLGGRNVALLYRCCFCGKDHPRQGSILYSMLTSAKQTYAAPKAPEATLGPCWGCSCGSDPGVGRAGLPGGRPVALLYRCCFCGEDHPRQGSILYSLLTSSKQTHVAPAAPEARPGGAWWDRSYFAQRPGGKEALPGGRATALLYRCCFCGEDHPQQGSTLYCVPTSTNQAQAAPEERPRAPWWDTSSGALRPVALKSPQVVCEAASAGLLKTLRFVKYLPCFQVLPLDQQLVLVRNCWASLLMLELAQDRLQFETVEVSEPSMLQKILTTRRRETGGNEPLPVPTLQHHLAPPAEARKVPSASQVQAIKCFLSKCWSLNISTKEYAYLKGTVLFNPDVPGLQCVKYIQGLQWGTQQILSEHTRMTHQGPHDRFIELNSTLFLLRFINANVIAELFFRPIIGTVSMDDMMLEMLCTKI
SF1 mutant ctr: nonselective inhibitor or artifact in SF-1 mutant DAX1 counter-screen; shares compounds with DAX1 inh-1; HEK293 StAR-luciferase, SF-1 AF2 mutant, luminescence; inhibition, % at 6.8 µM; 2,400 tested, 78% active; AID 652136;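 active = inhibition above the mean of all tested compounds plus 3 SD, cut at about 3% in these data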
Of the large screens only hits and unclear results are named; the others gave an inactive call (follow-up assays come after a bar, where shown). Rows were chosen to be rich in hits. Some 4.1% of all compounds tested hit in one or more screens of this group.

N#Cc1ccc(NC(=O)OC2CCC23CCC(c2ccccc2)CC3)cc1 (stereo not given)	none (no result: DAX1 inh-2, PolyA inh)
Cc1nn2c(-c3ccc(F)cc3)ccnc2c1Br	none
COc1cccc(-c2coc3c(C)c4oc(=O)c(CCC(=O)O)c(C)c4cc23)c1	none
CC(Sc1ccccc1F)C(=O)Nc1ccc2c(c1)OCCO2 (stereo not given)	DAX1 inh-1 4.9, ssDAF-12 act 0.9 (no result: PolyA inh) | DAX1 inh confirm 6.5 | SF1 mutant ctr 4.0
O=C(Nc1ccc(F)cc1F)c1csc(-c2cccs2)n1	DAX1 inh-1 7.0, ssDAF-12 act 2.1, hgDAF12 agonist 13 | DAX1 inh confirm 9.3 | SF1 mutant ctr 6.7
COc1cccc(NC(=O)c2sc3nc4n(c(=O)c3c2C)CCC4)c1	DAX1 inh-1 4.7 | DAX1 inh confirm 5.0 | SF1 mutant ctr 5.9
CCc1sc(C(=O)Nc2ccc3c(c2)OCO3)cc1C	DAX1 inh-1 7.6, hgDAF12 agonist 11 (no result: PolyA inh) | DAX1 inh confirm 9.3 | SF1 mutant ctr 6.5
CC(OC(=O)c1ccc(O)cc1)C(=O)Nc1nc(-c2ccccc2)cs1 (stereo not given)	none (no result: PolyA inh)
CCOC(=O)C1=C(C(=O)OCC)C2N(Cc3ccc(Br)cc3)c3ccccc3[C@@]23C[C@@H](C(=O)OC)N(S(=O)(=O)c2ccc(Br)cc2)C3=N1 (stereo not given in full)	none (no result: DAX1 inh-2, PolyA inh)
CC(=O)c1cc2c(cc1NC(=O)CN(C)S(=O)(=O)c1cccs1)OCO2	none (no result: PolyA inh)
COC(=O)[C@]12C[C@H](CC(=O)NCc3ccc(OC)c(OC)c3)C(=O)N(CCC3=CCCCC3)C1=C[C@H](C(C)C)O[C@@H]2C1CC1	none (no result: DAX1 inh-2, PolyA inh)
CCC(C)N(C(=O)c1oc(=O)c2ccccc2c1-c1ccc(C)cc1)C(C)CC (stereo not given)	none (no result: DAX1 inh-2, PolyA inh)
Cn1nc(-c2ccccc2)cc1NS(=O)(=O)c1ccccc1	none
CN1C(c2ccccc2)CC2CN(c3ccccc3)C(=O)C21 (stereo not given)	none (no result: DAX1 inh-2, PolyA inh)
CCc1ccc(CNc2ccc3c(c2)ncn3C)cc1	DAX1 inh-1 4.6 | DAX1 inh confirm 7.9 | SF1 mutant ctr 6.9
O=C(CSc1nnc(NC(=O)c2ccccc2F)s1)NCc1ccc(F)cc1	DAX1 inh-1 6.8 | DAX1 inh confirm 9.2 | SF1 mutant ctr 3.7
O=c1c(-c2cccnc2)nc2ccccc2n1C(c1ccccn1)c1nc2ccccc2[nH]1 (stereo not given)	none (no result: DAX1 inh-2, PolyA inh)
O=C1CN(C(=O)C2CCCCC2)C=CN1CCc1ccccc1Br	none (no result: DAX1 inh-1, DAX1 inh-2, PolyA inh)
Cc1cc(NC(=O)c2cccc(COc3ccc(Br)cc3)c2)no1	DAX1 inh-1 4.5, hgDAF12 agonist 11.5 | DAX1 inh confirm 4.0 | SF1 mutant ctr 4.6
CC1(C)OC(=O)C2=C(CC(CCc3ccccc3)OC2c2cccc(C(F)(F)F)c2)O1 (stereo not given)	none (no result: DAX1 inh-2, PolyA inh)
O=C(c1ccc2nc(Cc3ccccc3F)oc2c1)N1CC[C@H](O)C1	DAX1 inh-1 6.2 | DAX1 inh confirm 5.9 | SF1 mutant ctr inactive
CC(C)OCCCNC(=O)Cn1ccc2cc(S(=O)(=O)N3CCCCC3)ccc21	none
O=C1c2ccccc2/C(=C\c2ccc(Br)nc2)N1c1ccccc1	none (no result: DAX1 inh-2, PolyA inh)
OC[C@H]1O[C@H](c2nc(-c3nc(-c4cccs4)no3)cs2)C[C@@H]1O	DAX1 inh-1 4.8, hgDAF12 agonist 12 (no result: DAX1 inh-2, PolyA inh) | DAX1 inh confirm 5.7 | SF1 mutant ctr inactive
COc1ccc(Cc2nc3ccc(C(=O)N4CCOCC4)cc3o2)cc1	DAX1 inh-1 5.4 | DAX1 inh confirm 7.4 | SF1 mutant ctr 3.8
CC(OC(=O)CC1CCCC1)C(=O)Nc1ccc(S(N)(=O)=O)cc1 (stereo not given)	DAX1 inh-1 4.9 | DAX1 inh confirm inactive | SF1 mutant ctr inactive
COc1ccc(N=Cc2c[nH][nH]c2=O)cc1	none
COC(=O)C[C@H]1CC[C@@H]2[C@@H](COc3ccc(NC(=O)Nc4cccc(C)c4)cc3C(=O)N2C)O1	none (no result: DAX1 inh-2, PolyA inh)
